PubChem BioAssay
Active and inactive are the calls of the source.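 The calls were made as follows: active = fluorescence slope higher than the sample average by over 3 SD (cut at about -0.22 in these data, passing the limit was not always enough); inactive = the rest.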

What follows are compounds tested against Voltage-gated potassium channel subunit beta-2 (Rattus norvegicus) (UniProt P62483) (assay: KvBeta enzyme negative modulators, primary screen, biochemical, NADPH fluorescence (AID 622;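 also: slope of raw intensity against log time taken from 70 to 1610 s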)). Conditions: recombinant KvBeta, 4-cyanobenzaldehyde reduction, at 10 µM, active compounds read high.
Chain of Voltage-gated potassium channel subunit beta-2 (Rattus norvegicus) (P62483 whole entry, looked up): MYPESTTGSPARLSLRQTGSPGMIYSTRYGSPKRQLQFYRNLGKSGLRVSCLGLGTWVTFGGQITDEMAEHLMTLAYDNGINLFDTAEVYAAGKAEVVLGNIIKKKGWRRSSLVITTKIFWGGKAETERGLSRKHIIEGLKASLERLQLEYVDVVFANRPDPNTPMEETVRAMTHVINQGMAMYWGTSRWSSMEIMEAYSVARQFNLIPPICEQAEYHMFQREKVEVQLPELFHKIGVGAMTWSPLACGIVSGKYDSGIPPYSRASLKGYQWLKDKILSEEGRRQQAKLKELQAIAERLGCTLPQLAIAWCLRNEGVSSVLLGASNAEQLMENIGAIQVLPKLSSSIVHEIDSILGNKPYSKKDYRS

Fluorescence slope, inactive:
CCOC(=O)N1CCN(C(=O)CN(Cc2ccccc2)S(=O)(=O)c2ccc(OC)c(C)c2)CC1 -0.38, COC(=O)c1ccc(COC(=O)c2c(C)nn(Cc3ccccc3Cl)c2Cl)o1 -0.408, O=C(Nc1cccnc1)c1cc2c(ccc3ccccc32)o1 -0.355, Clc1ccc(OCc2nnc(SCCN3CCCCC3)n2Cc2ccco2)cc1 -0.28, O=C(/C=C/N1CCOCC1)c1ccc(-c2ccccc2)cc1 -0.398, COc1cccc(N2C(=O)N(c3ccccc3Cl)C3CS(=O)(=O)CC32)c1 (stereo not given) -0.336, O=C(NCc1cccs1)c1cc2c(s1)CS(=O)(=O)C2 -0.32, CC(C)CC(c1nnnn1C(C)(C)C)N1CCN(C2CCCC2)CC1 (stereo not given) -0.33, Cc1cc(C(=O)COC(=O)CCc2nc3ccccc3s2)c(C)n1C -0.454, Cc1cc(C)n2nc(SCC(=O)N(C)Cc3ccccc3)nc2n1 -0.435, CCCCCCC(c1c(C)n(C)n(-c2ccccc2)c1=O)c1c(C)n(C)n(-c2ccccc2)c1=O -0.407, c1ccc2c(-c3nc(-c4ccncc4)no3)cccc2c1 -0.442, CNC(=O)c1ccc2nc(NC(C)=O)sc2c1 -0.327, O=C(c1ccccc1)c1ccc(N2CCNCC2)cc1 -0.518, N#Cc1c(-c2ccc3c(c2)OCO3)csc1N -0.451, Cc1ccc(Cn2c(SCC(N)=O)nc3c2c(=O)n(C)c(=O)n3C)cc1 -0.333, C#CCOC(=O)C1C2C=CC(C2)C1C(=O)O (stereo not given) -0.341, Cc1nc2ncnn2c(N2CCC(C(=O)NCC3CCCO3)CC2)c1Cc1ccccc1 (stereo not given) -0.407, CCC(=O)Nc1nn(C)c2nc3c(C)cccc3cc12 -0.281, Cc1cc(NC(=O)C(C)(C)C)no1 -0.29, CCN(CC(=O)Nc1ccc2c(c1)CCC2)Cc1nc2ccccc2c(=O)[nH]1 -0.455, Cc1ccc(S(=O)(=O)NCC(=O)OCC(=O)Nc2ncc(Cl)cc2Cl)cc1 -0.465, O=C(CN1C(=O)c2ccccc2C1=O)Nc1ccc(S(=O)(=O)NCC2CCCO2)cc1 (stereo not given) -0.412, Cc1cc(C)nc(SCc2nnc(SCC(=O)Nc3ncc(C)s3)n2Cc2ccco2)n1 -0.353, COc1ccc(C(C)NC(=O)c2ccoc2C)cc1OC (stereo not given) -0.383, Cc1nc(C)n(C(C)CC(=O)O)n1 (stereo not given) -0.386, Cc1cccc(N(CC(=O)N2CCCC2)S(=O)(=O)c2ccccc2)c1C -0.423, CCC1(C)Cc2c(sc3nc(SCC(=O)O)[nH]c(=O)c23)CO1 (stereo not given) -0.391, Cc1cc(NC(=O)CSc2nc(C3CC3)nc3sc4c(c23)CCC(C)C4)no1 (stereo not given) -0.394, CCN(CC)C(c1ccc(C)cc1)c1nnnn1C1CCCCC1 (stereo not given) -0.399, COc1ccc(NC(=O)CSc2nc(C)cc(C(F)(F)F)n2)cc1 -0.418, CC1CN(C(=O)CSc2ncnc3sccc23)CC(C)O1 (stereo not given) -0.469, CC1CCCC(C)N1CCNC(=O)C1CCN(S(=O)(=O)N2CCCCC2)CC1 (stereo not given) -0.384, COc1ccc(C(=O)Nc2ccc(Cl)c(Cl)c2)c(OC)n1 -0.364, CC(C)(C)c1ccc(C(=O)N2CCC(C(=O)NCc3ccncc3)CC2)cc1 -0.368, CCc1nnc(NC(=O)CSc2nc(-c3ccc(OC)cc3)ns2)s1 -0.408, COC(=O)c1ccc(NC(=O)C2C3CCC(C3)C2C(=O)O)cc1 (stereo not given) -0.39, c1ccc(-c2nc3cnccn3c2Nc2ccc3c(c2)OCCO3)cc1 -0.202, CCOCC(O)CS(=O)Cc1ccccc1 (stereo not given) -0.358, Cc1ccc(OCC(O)Cn2c(NCCc3ccccc3)nc3c2c(=O)[nH]c(=O)n3C)cc1 (stereo not given) -0.444
